From PubChem BioAssay (Tox21)
Several values for one entry are separate records, joined by “and”; a condition that tells them apart may be missing. Identical values can stand only once. Records with an inconclusive call do not appear. Entries that show only a call come without a potency. Activity calls are given as the source filed them. Unless noted, calls come from the whole dose curve; as a rule, active = well fitted curve in the direction sought with a large enough effect in the repeat runs; inconclusive = weak or mixed curves; inactive = no such curve, though single readings can be large; an effect the other way counts as inactive or inconclusive.

Columns and labels:
[1] = qHTS assay for small molecule agonists of the p53 signaling pathway (AID 651631; calls by dose curve; note: nearly all actives have a fitted effect of over 15% in size)
How it was run: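 Fluorescence intensity from cleaved LiveBLAzer B/G substrate (2 h, room temperature) served as the signal. Beforehand, HCT-116 reporter cells bearing p53 response elements were treated 16 h at 37 °C with DMSO-dissolved compounds.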

[2] = qHTS assay for small molecules that induce genotoxicity in human embryonic kidney cells expressing luciferase-tagged ATAD5 (AID 651632); note: nearly all actives have a fitted effect of over 15% in size
How it was run: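 Genotoxicity read-out via ATAD5-luciferase: HEK293T cells, 16 hr compound incubation at 37C, Amplite detection.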

[3] = qHTS assay for small molecule agonists of the p53 signaling pathway - cell viability (AID 651633; calls by dose curve;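 note: p53RE-bla HCT reporter cells with a stable beta-lactamase p53 reporter; nearly all actives have a fitted effect of over 30% in size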)
How it was run: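 p53RE-bla cells, seeded at 4,000 per well and rested 5 h at 37 C/5% CO2, received compounds in DMSO for 16 h at 37 C. CellTiter-Glo was then added, and luminescence was read after 30 min at room temperature to gauge cytotoxicity.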

[4] = qHTS assay for small molecules that induce genotoxicity in human embryonic kidney cells expressing luciferase-tagged ATAD5 - cell viability (AID 651634; calls by dose curve; note: nearly all actives have a fitted effect of over 25% in size)
How it was run: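 Live-cell protease activity (CellTiter-Fluor, fluorescence) indicates viability. HEK293T cells with luciferase-tagged ATAD5; 15.5 hr compound treatment at 37C.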

[5] = qHTS assay for small molecule disruptors of the mitochondrial membrane potential - cell viability (AID 720634; calls by dose curve;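 note: human HepG2 liver cancer cells; nearly all actives have a fitted effect of over 20% in size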)
How it was run: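 Human hepatoma HepG2 cells were treated for 1 hr with test chemicals, then given m-MPI dye and CellTiter-Glo. Cell viability reflects luminescence proportional to cellular ATP.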

[6] = qHTS assay for small molecule disruptors of the mitochondrial membrane potential (AID 720635); note: potency is the fitted concentration of half-maximal effect
How it was run: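 HepG2 cells (2,000/well) attached overnight at 37C, then took compound for 1 hr at 37C, 5% CO2. Mito-MPS dye was added for 30 min; fluorescence was read at 490/535 nm (monomers) and 540/590 nm (aggregates).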

[7] = qHTS assay to test for compound auto fluorescence at 590 nm (red) in HepG2 cells (AID 720674)
How it was run: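 Compound auto-fluorescence is scored relative to Rose Bengal sodium, measured at 540/590 nm in live HepG2 cultures after 1 hr compound contact (37 C, 5% CO2).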

[8] = qHTS assay to test for compound auto fluorescence at 535 nm (green) in HepG2 cells (AID 720675)
[9] = qHTS assay to test for compound auto fluorescence at 460 nm (blue) in HEK293 cells (AID 720678)
How it was run: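 HEK293 cells (2,000/well, medium with 10% dialyzed FBS) attached 4-5 hr, then exposed to compound overnight at 37C, 5% CO2. Blue fluorescence read at 405/460 nm, with triamterene as reference fluorophore.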

[10] = qHTS assay to test for compound auto fluorescence at 590 nm (red) in HEK293 cells (AID 720679)
How it was run: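 HEK293 cells (2,000/well, 10% dialyzed FBS) attached 4-5 hr, then dosed with compound or DMSO and incubated overnight at 37C, 5% CO2. Red fluorescence read at 540/590 nm, Rose Bengal sodium as reference fluorophore.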

[11] = qHTS assay to test for compound auto fluorescence at 535 nm (green) in HEK293 cells (AID 720680)
[12] = qHTS assay to test for compound auto fluorescence at 460 nm (blue) in HEK293 cell free culture (AID 720681)
How it was run: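 Test compounds were pinned into cell-free culture medium (DMEM with 10% FBS) and fluorescence was read directly at Ex/Em 405/460 nm. Signals were expressed as fluorescence equivalents of triamterene, with DMSO vehicle as control.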

[13] = qHTS assay to test for compound auto fluorescence at 535 nm (green) in HEK293 cell free culture (AID 720682)
How it was run: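 Intrinsic compound fluorescence is measured in culture medium containing 10% FBS, with excitation at 485 nm and detection at 535 nm, referenced to fluorescein.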

[14] = qHTS assay to test for compound auto fluorescence at 590 nm (red) in HEK293 cell free culture (AID 720683)
How it was run: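 Tox21 10K library compounds were pinned into cell-free DMEM with 10% FBS and fluorescence was read at excitation 540 nm. Activity is expressed as Rose Bengal sodium equivalency.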

[15] = qHTS assay to test for compound auto fluorescence at 590 nm (red) in HepG2 cell free culture (AID 720684)
How it was run: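 Red fluorescence (540 nm excitation, 590 nm emission) was measured after compound transfer into cell-free MEM supplemented with 10% FBS. Values are equivalencies against Rose Bengal sodium.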

[16] = qHTS assay to test for compound auto fluorescence at 460 nm (blue) in HepG2 cell free culture (AID 720685)
How it was run: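 Compound (23 nL) or DMSO pinned into cell-free MEM with 10% FBS; blue fluorescence read at 405/460 nm excitation/emission, expressed as auto-fluorescence equivalency to triamterene.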

[17] = qHTS assay to test for compound auto fluorescence at 535 nm (green) in HepG2 cell free culture (AID 720686)
[18] = qHTS assay to test for compound auto fluorescence at 460 nm (blue) in HepG2 cells (AID 720687)
How it was run: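 Cells (2,000/well in MEM with 10% FBS) attached overnight at 37 C, then were exposed to compound or DMSO for 1 hr at 37 C, 5% CO2. Fluorescence read at Ex/Em 405/460 nm, expressed as triamterene-equivalent signal.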

[19] = target: Glucocorticoid receptor (Homo sapiens) (UniProt P04150); assay: qHTS assay to identify small molecule agonists of the glucocorticoid receptor (GR) signaling pathway (AID 720691; active = well fitted activation curve with a large enough effect in the signal ratio in the repeat runs, not every such curve was filed as active; the % refers to the signal ratio; note: potency is the fitted concentration of half-maximal effect); settings: GR-bla HeLa, beta-lactamase reporter ratio, 18 h; activation: at 62.4 µM (top of the series)
Glucocorticoid receptor (Homo sapiens), sequence (P04150 whole entry, looked up): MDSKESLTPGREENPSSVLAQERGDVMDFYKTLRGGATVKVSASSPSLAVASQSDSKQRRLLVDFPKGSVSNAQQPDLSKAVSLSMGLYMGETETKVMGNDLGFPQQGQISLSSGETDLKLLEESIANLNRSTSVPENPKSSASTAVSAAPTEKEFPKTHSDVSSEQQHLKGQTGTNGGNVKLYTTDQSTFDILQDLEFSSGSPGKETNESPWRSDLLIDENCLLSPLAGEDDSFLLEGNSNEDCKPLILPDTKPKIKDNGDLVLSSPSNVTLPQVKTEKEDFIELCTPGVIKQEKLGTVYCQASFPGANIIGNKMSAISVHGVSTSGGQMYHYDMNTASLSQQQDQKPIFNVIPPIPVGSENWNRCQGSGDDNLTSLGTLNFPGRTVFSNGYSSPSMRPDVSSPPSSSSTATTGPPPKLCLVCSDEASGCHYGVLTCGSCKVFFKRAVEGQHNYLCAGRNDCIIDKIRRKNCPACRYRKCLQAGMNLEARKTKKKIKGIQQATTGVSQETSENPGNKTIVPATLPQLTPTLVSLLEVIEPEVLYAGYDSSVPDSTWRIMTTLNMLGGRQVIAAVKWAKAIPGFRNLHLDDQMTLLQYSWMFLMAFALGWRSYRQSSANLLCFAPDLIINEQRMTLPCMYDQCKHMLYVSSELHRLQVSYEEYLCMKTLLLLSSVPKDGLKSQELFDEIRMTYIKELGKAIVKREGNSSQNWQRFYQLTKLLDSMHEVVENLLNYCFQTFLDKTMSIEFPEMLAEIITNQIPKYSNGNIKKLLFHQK
How it was run: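 Beta-lactamase reporter activity, read as fluorescence intensity, was measured in GR-bla HeLa cells exposed to compounds for 18 h at 37 C and then loaded with LiveBLAzer B/G FRET substrate for 2 h at room temperature.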

[20] = target: Glucocorticoid receptor (Homo sapiens) (UniProt P04150); assay: qHTS assay to identify small molecule antagonists of the glucocorticoid receptor (GR) signaling pathway (AID 720692; active = well fitted inhibition curve with a large enough effect in the signal ratio in the repeat runs, not every such curve was filed as active; the % refers to the signal ratio)
How it was run: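 Fluorescence from cleaved LiveBLAzer B/G FRET substrate reports GRE-driven beta-lactamase in HeLa cells; compounds are tested against 5 nM dexamethasone (final) over 18 h at 37 C, substrate incubation 2 h at room temperature.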

SMILES	Potency [1]	outcome [2]	Potency [3]	Potency [4]	Potency [5]	Potency [6]	outcome [7]	outcome [8]	outcome [9]	outcome [10]	outcome [11]	outcome [12]	outcome [13]	outcome [14]	outcome [15]	outcome [16]	outcome [17]	outcome [18]	Potency [19]	Potency [20]
CC1CCC2CC1C2(C)C (stereo unspecified)	inactive	inactive	inactive	inactive	inactive	inactive	inactive	inactive	inactive	inactive	inactive	inactive	inactive	inactive	inactive	inactive	inactive	inactive	inactive	inactive
CC(=O)c1ccccc1	inactive	inactive	inactive	inactive	inactive	inactive	inactive	inactive	inactive	inactive	inactive	inactive	inactive	inactive	inactive	inactive	inactive	inactive		
C#CCN(C)Cc1ccccc1	inactive	inactive	inactive	inactive	inactive	inactive	inactive		inactive	inactive		inactive	inactive	inactive	inactive	inactive	inactive	inactive	inactive	inactive
CC(=O)CC(=O)Nc1ccccc1C	inactive	inactive	inactive	inactive	inactive	inactive	inactive		inactive	inactive	inactive	inactive	inactive	inactive	inactive	inactive	inactive	inactive	inactive	
CC(C)CC(=O)CC(C)C	inactive	inactive	inactive	inactive	inactive	inactive	inactive	inactive		inactive	inactive	inactive	inactive	inactive	inactive	inactive	inactive	inactive		
OCCOCCOCCO	inactive	inactive	inactive	inactive	inactive	inactive	inactive	inactive	inactive	inactive	inactive	inactive	inactive	inactive	inactive	inactive	inactive	inactive	inactive	inactive
CC1=C(C)S(=O)(=O)CCS1(=O)=O	inactive	inactive	inactive	inactive	inactive		inactive	inactive	inactive	inactive	inactive	inactive	inactive	inactive	inactive	inactive	inactive	inactive	inactive	inactive
Oc1cccc2ccccc12	inactive	inactive	inactive	inactive		28 µM (active) and 19.3 µM (active)	inactive	inactive	inactive	inactive	inactive	inactive	inactive	inactive	inactive	inactive	inactive	inactive	inactive	inactive
C=CCNC(N)=S	inactive	inactive	inactive	inactive	inactive		inactive	inactive		inactive	inactive	inactive	inactive	inactive	inactive	inactive	inactive	inactive		
CC(=O)OCC(=O)[C@@]12N=C(C)O[C@@H]1C[C@H]1[C@@H]3CCC4=CC(=O)C=C[C@]4(C)[C@H]3[C@@H](O)C[C@@]12C	inactive		inactive	inactive	inactive		inactive	inactive	inactive	inactive		inactive	inactive	inactive	inactive	inactive	inactive	inactive	425 nM (active) and 155 nM (active)	
OCCOCCN1CCN(C2=Nc3ccccc3Sc3ccccc32)CC1	inactive		inactive	inactive	inactive		inactive		inactive	inactive		inactive	inactive	inactive	inactive	inactive	inactive	inactive		
CC(O)COCC(C)O (stereo unspecified)	inactive	inactive	inactive		inactive	inactive	inactive			inactive		inactive	inactive	inactive	inactive	inactive	inactive	inactive	inactive	
CSCCC=O	inactive	inactive	inactive		inactive	inactive	inactive			inactive	inactive	inactive	inactive	inactive	inactive	inactive	inactive	inactive	inactive	
CCOC(=O)NNc1nncc2ccccc12	inactive	inactive	inactive		inactive		inactive		inactive	inactive	inactive	inactive	inactive	inactive	inactive	inactive	inactive	inactive	inactive	
CCC(O)OCCCOC (stereo unspecified)	inactive	inactive	inactive		inactive	inactive	inactive	inactive		inactive	inactive	inactive	inactive	inactive	inactive	inactive	inactive	inactive	inactive	inactive
CN(C)CCOCCN(C)C	inactive	inactive	inactive		inactive		inactive		inactive	inactive	inactive	inactive	inactive	inactive	inactive	inactive	inactive	inactive	inactive	inactive
CN(C)CCC(c1ccccc1)c1ccccn1 (stereo unspecified)	inactive		inactive	inactive	inactive		inactive	inactive	inactive	inactive	inactive	inactive	inactive	inactive	inactive	inactive	inactive	inactive	inactive	

SMILES	Potency [1]	outcome [2]	Potency [3]	Potency [4]	Potency [5]	Potency [6]	outcome [7]	outcome [8]	outcome [9]	outcome [10]	outcome [11]	outcome [12]	outcome [13]	outcome [14]	outcome [15]	outcome [16]	outcome [17]	outcome [18]	Potency [19]	Potency [20]
CCCCN(CCCC)CCCC	inactive	inactive	inactive				inactive	inactive		inactive	inactive	inactive	inactive	inactive	inactive	inactive	inactive	inactive	inactive	inactive
CC(C)(C)[C@@H](O)[C@@H](Cc1ccc(Cl)cc1)n1cncn1	inactive	inactive	inactive		inactive		inactive	inactive		inactive	inactive	inactive	inactive	inactive	inactive	inactive	inactive	inactive	inactive	
O=C(CC(C(=O)OC1CCCCC1)S(=O)(=O)O)OC1CCCCC1 (stereo unspecified)	inactive	inactive	inactive		inactive	inactive	inactive			inactive		inactive	inactive	inactive	inactive	inactive	inactive	inactive	inactive	
O=C(O)c1cc(O)c(O)c(O)c1	inactive	inactive	inactive		inactive	inactive	inactive		inactive	inactive	inactive	inactive	inactive	inactive	inactive	inactive	inactive	inactive	inactive	
Cc1ccc(S(N)(=O)=O)cc1	inactive	inactive	inactive		inactive	inactive	inactive		inactive	inactive		inactive	inactive	inactive	inactive	inactive	inactive	inactive	inactive	
c1ccc2scnc2c1	inactive	inactive	inactive		inactive	inactive	inactive	inactive	inactive	inactive		inactive	inactive	inactive	inactive	inactive	inactive	inactive	inactive	inactive
Nc1ccccc1[N+](=O)[O-]	inactive	inactive	inactive		inactive	48.6 µM (active)	inactive	inactive	inactive	inactive	inactive	inactive	inactive	inactive	inactive	inactive	inactive	inactive	inactive	inactive
CCCCCC(N)=O	inactive	inactive	inactive		inactive	inactive	inactive		inactive	inactive	inactive	inactive	inactive	inactive	inactive	inactive	inactive	inactive		
CCCCCCCCCCCCCCO	inactive	inactive	inactive		inactive	61.1 µM (active)	inactive		inactive	inactive	inactive	inactive	inactive	inactive	inactive	inactive	inactive	inactive		
O=C(OCCOCCOC(=O)c1ccccc1)c1ccccc1	inactive	inactive	inactive		inactive	inactive	inactive		inactive	inactive	inactive	inactive	inactive	inactive	inactive	inactive	inactive	inactive	inactive	inactive
O=C(O)c1ccc2c(c1)C(=O)OC2=O	inactive	inactive	inactive		inactive	inactive	inactive	inactive	inactive	inactive	inactive	inactive	inactive	inactive	inactive	inactive	inactive	inactive	inactive	
Cc1cnc(C(=O)NCCc2ccc(S(=O)(=O)NC(=O)NC3CCCCC3)cc2)cn1	inactive	inactive	inactive		inactive		inactive	inactive	inactive	inactive	inactive	inactive	inactive	inactive	inactive	inactive	inactive	inactive	inactive	inactive
O=C(O)c1cc(=O)c2c(OCC(O)COc3cccc4oc(C(=O)O)cc(=O)c34)cccc2o1	inactive	inactive	inactive		inactive	inactive	inactive	inactive	inactive	inactive	inactive	inactive	inactive	inactive	inactive	inactive	inactive	inactive		
C=CCOC(=O)c1ccccc1C(=O)OCC=C	inactive	inactive	inactive	inactive	inactive		inactive			inactive	inactive	inactive	inactive	inactive	inactive	inactive	inactive	inactive		
N[C@@H](Cc1cc(I)c(Oc2cc(I)c(O)c(I)c2)c(I)c1)C(=O)O	inactive	inactive	inactive	inactive	inactive		inactive		inactive	inactive		inactive	inactive	inactive	inactive	inactive	inactive	inactive	inactive	
COc1cc(Cc2cnc(N)nc2N)cc(OC)c1OC	inactive	inactive	inactive		inactive	inactive	inactive	inactive	inactive	inactive		inactive	inactive	inactive	inactive	inactive	inactive	inactive	inactive	
CCCCCCCCCCCCCCCO	inactive	inactive	inactive	inactive			inactive	inactive		inactive		inactive	inactive	inactive	inactive	inactive	inactive	inactive		
